Compounds without any hit were thinned out: in the full panel of roughly 83,000, 20% have a hit.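 Percent growth is the endpoint: 0 to 100 indicates growth inhibition (40 means 60% inhibition), 0 means no net growth, and negative values indicate cell death.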 Unmarked numbers belong to inactive results. The source made the active and inactive calls. How the source made its calls: active means growth percent below 10; inactive means the rest.

Test systems include T-47D breast; BT-549 breast; MDA-MB-435 melanoma; MCF7 breast; HCT-116 colon; HCC-2998 colon; KM12 colon.
What all share (test): NCI-60 one-dose screen, 48 h (100 = growth as untreated, 0 = no growth, -100 = all killed)
Holding throughout (details): 10 µM unless noted

Regarding `COc1cc2c(cc1-c1c(C)noc1C)ncc1nc(C3CCOCC3)n(C3CCC(OC(F)F)CC3)c12` (stereo unspecified), the growth with T-47D breast is 11.3%; with BT-549 breast it was 77.1%; in the test on MDA-MB-435 melanoma it was 48.9%; in the test on MCF7 breast, 18.5%; in the test on HCT-116 colon, 66.1%; in the test with HCC-2998 colon, 56.5%.

`Cc1nc2ccccc2c(/C=C/c2ccc(Br)cc2)c1C(=O)/C=C/c1ccccc1`: the growth was 10.1% in the test with T-47D breast; 21.7% with BT-549 breast; -47.3% (active) with MDA-MB-435 melanoma; 14% with MCF7 breast; -49.1% (active) in the test with HCT-116 colon; -41.4% (active) in the test on HCC-2998 colon. Also, in the test on KM12 colon, the growth is 7.65% (active).

Regarding `COc1ccc(-c2ccc(-c3ccc(C(=N)N)nc3)s2)cc1`, the growth is -31.1% (active) in the test on T-47D breast; 84% with BT-549 breast; -95.8% (active) in the test on MDA-MB-435 melanoma; -65.5% (active) in the test with MCF7 breast; -60.4% (active) in the test on HCT-116 colon; -44.9% (active) with HCC-2998 colon. The growth in the test with KM12 colon was -73.7% (active).

As to `O=C1NCCN1/N=C/c1c(Cl)n(Cc2ccc(Cl)cc2)c2ccccc12`, the growth is 113% in the test on T-47D breast; 79.2% with BT-549 breast; 85.6% in the test with MDA-MB-435 melanoma; 84.7% with MCF7 breast; 89.5% in the test with HCT-116 colon; 95.9% in the test with HCC-2998 colon. In addition, the growth in the test on KM12 colon is 110%.

As to `Cc1[nH]c(C2CC(c3ccc(C(F)(F)F)c(F)c3)=NN2C)c(C)c1C(=O)NCC(F)(F)F` (stereo unspecified), the growth in the test with T-47D breast was 93.9%; in the test with BT-549 breast it was 107%; with MDA-MB-435 melanoma, 100%; with MCF7 breast it was 80.7%; in the test with HCT-116 colon, 101%; in the test with HCC-2998 colon, 105%. Besides, in the test on KM12 colon, the growth was 97.8%.

Take `C#Cc1c(I)n(C2OC(CO[Si](C)(C)C(C)(C)C)C3OC(C)(C)OC32)c(=O)[nH]c1=O` (stereo unspecified): the growth in the test on T-47D breast is -69.3% (active); with BT-549 breast it was 98.5%; in the test with MDA-MB-435 melanoma it was 81.2%; with MCF7 breast, 42.1%; in the test on HCT-116 colon it was -49.6% (active); with HCC-2998 colon it was -75.7% (active). Also, the growth in the test on KM12 colon was 105%.

In the case of `COc1ccc(S(=O)(=O)Oc2ccc(-c3sc4cc(OS(=O)(=O)c5ccc(OC)cc5)ccc4c3C(=O)c3ccc(OCCN4CCCCC4)cc3)cc2)cc1`, the growth in the test on T-47D breast was 94.2%; in the test on BT-549 breast, 94.1%; in the test on MDA-MB-435 melanoma it was 105%; in the test on MCF7 breast it was 91.3%; in the test on HCT-116 colon, 98.8%; in the test on HCC-2998 colon it was 105%. For the same compound, in the test on KM12 colon, the growth was 99.1%.

Regarding `O=C(Oc1ccccc1)c1cc(O)c(O)c(O)c1`, the growth in the test with T-47D breast is 59.7%; in the test on BT-549 breast it was 65.1%; in the test on MDA-MB-435 melanoma, 53.3%; in the test with MCF7 breast, 79.3%; in the test with HCT-116 colon, 58.8%; with HCC-2998 colon, 68.5%. In addition, the growth with KM12 colon is 74.7%.

In the case of `C=CCn1c(SCC(=O)Nc2ccc(C(=O)/C=C/c3cc(OC)c(OC)c(OC)c3)cc2)nnc1-c1cc(-c2ccc(S(N)(=O)=O)cc2)nc2ccccc12`, the growth in the test on T-47D breast was 81.1%; with BT-549 breast, 75.2%; in the test with MDA-MB-435 melanoma, 80.2%; in the test with MCF7 breast, 26.5%; with HCT-116 colon it was 17.2%; in the test on HCC-2998 colon, 105%. Also, the growth in the test on KM12 colon was 59.8%.

`O=C1/C(=C/c2ccc(-c3ccc(Cl)cc3)o2)SC(=S)N1CCc1ccc(O)cc1`: the growth was 43.9% in the test on T-47D breast; 64.6% in the test on BT-549 breast; 19.7% with MDA-MB-435 melanoma; 77.9% in the test with MCF7 breast; 48.8% in the test on HCT-116 colon; 89.6% in the test with HCC-2998 colon. For the same compound, in the test with KM12 colon, the growth is 22.9%.

`CC1=C([Se]CC(OC(=O)[C@@H](CO)NC(=O)OC(C)(C)C)C(=O)NCCCCCC(=O)OCc2ccccc2)C(=O)c2ccccc2C1=O` (stereo partly specified): the growth with T-47D breast was -94.3% (active); in the test with BT-549 breast, -98.6% (active); with MDA-MB-435 melanoma, -83.3% (active); with MCF7 breast it was -44.7% (active); with HCT-116 colon, -88.9% (active); with HCC-2998 colon, -92.5% (active). In addition, the growth with KM12 colon was -52.7% (active).

As for `C=C(C)Cn1c(SCC(=O)c2cccs2)nc2sc3c(c2c1=O)CCCC3`, the growth with T-47D breast is 58.7%; in the test with BT-549 breast, 81.2%; in the test with MDA-MB-435 melanoma, 56%; in the test on MCF7 breast, 46.7%; in the test on HCT-116 colon, 29.3%; in the test with HCC-2998 colon, 76.1%. The growth with KM12 colon was 42.9%.

`C#CC(F)(F)[C@]1(O)CCC2C3CCC4=CC(=O)CCC4=C3[C@@H](c3ccc(N(C)C)cc3)C[C@@]21C` (stereo partly specified): the growth in the test on T-47D breast was 44%; in the test on BT-549 breast, 88.7%; with MDA-MB-435 melanoma, 103%; with MCF7 breast, 57.8%; in the test with HCT-116 colon it was 71.2%; in the test on HCC-2998 colon it was 111%. For the same compound, in the test with KM12 colon, the growth is 99.3%.

For `O=C(OCc1ccc2c(Br)cc(Br)c(O)c2n1)N1CCN(C(=O)c2cc3ccccc3[nH]2)CC1`, the growth is 27.9% in the test with T-47D breast; 56% in the test on BT-549 breast; 43.9% with MDA-MB-435 melanoma; 29.5% in the test on MCF7 breast; 22.4% with HCT-116 colon; 53.1% in the test on HCC-2998 colon. Besides, the growth in the test with KM12 colon is 29.5%.

Take `Cc1ccc(-c2nnc(SCc3nc(N)nc(Nc4ccccc4F)n3)n2-c2ccccc2)cc1`: the growth was 85% in the test on T-47D breast; 97.9% in the test on BT-549 breast; 99.6% with MDA-MB-435 melanoma; 94.9% in the test on MCF7 breast; 98.4% in the test with HCT-116 colon; 126% with HCC-2998 colon. For the same compound, the growth with KM12 colon was 101%.

Turning to `COc1cc(C(=O)/C=C/c2c(-c3cccs3)nc3sc(C)cn23)cc(OC)c1OC`, the growth with T-47D breast was 3.31% (active); with BT-549 breast it was -0.944% (active); with MDA-MB-435 melanoma it was -15.1% (active); in the test on MCF7 breast, 1.13% (active); in the test on HCT-116 colon, 2.71% (active); with HCC-2998 colon it was 20.2%. Also, the growth in the test with KM12 colon is -8.4% (active).

With `CCCCCCCCCCCCCCCCCCOc1ccccc1CC(=O)OCC[N+]1(C)CCCCC1`, the growth in the test on T-47D breast was 66.9%; with BT-549 breast, 58%; in the test with MDA-MB-435 melanoma, 57%; in the test on MCF7 breast, 51.1%; in the test with HCT-116 colon, 30.2%; in the test with HCC-2998 colon, 40.3%.

As to `Nc1nc(N)c2c(n1)NC(c1cccc(Nc3ccnc4cc(C(F)(F)F)ccc34)c1)CC(c1ccc(Cl)cc1)=N2` (stereo unspecified), the growth with T-47D breast is 73.7%; with BT-549 breast, 114%; with MDA-MB-435 melanoma, -24.8% (active); in the test on MCF7 breast, 16.1%; in the test with HCT-116 colon, 15.1%; in the test with HCC-2998 colon, 51.8%. In addition, the growth in the test on KM12 colon is 21.3%.

As for `CCOC(=O)CSc1nc2sc3c(c2c(=O)n1-c1ccccc1)CCCCC3`, the growth in the test on T-47D breast is 94.4%; with BT-549 breast it was 110%; in the test with MDA-MB-435 melanoma, 107%; in the test on MCF7 breast, 94.5%; with HCT-116 colon it was 97.3%; in the test on HCC-2998 colon it was 114%. For the same compound, the growth in the test on KM12 colon is 104%.
